According to ChEMBL document CHEMBL2218924, “A broad activity screen in support of a chemogenomic map for kinase signalling research and drug discovery” (Biochem J, 2013):

Assays:
[1] = biological target: Rho-associated protein kinase 2 (Homo sapiens) (UniProt O75116); conditions: at 1 µM
[2] = biological target: Rho-associated protein kinase 2 (Homo sapiens) (UniProt O75116); conditions: at 10 µM
[3] = biological target: Proto-oncogene tyrosine-protein kinase receptor Ret (Homo sapiens) (UniProt P07949); conditions: at 1 µM
[4] = biological target: Proto-oncogene tyrosine-protein kinase receptor Ret (Homo sapiens) (UniProt P07949); conditions: at 10 µM
[5] = biological target: Macrophage-stimulating protein receptor (Homo sapiens) (UniProt Q04912); conditions: at 1 µM
Sequence of Macrophage-stimulating protein receptor (Homo sapiens) (Q04912 25-304 limits assumed): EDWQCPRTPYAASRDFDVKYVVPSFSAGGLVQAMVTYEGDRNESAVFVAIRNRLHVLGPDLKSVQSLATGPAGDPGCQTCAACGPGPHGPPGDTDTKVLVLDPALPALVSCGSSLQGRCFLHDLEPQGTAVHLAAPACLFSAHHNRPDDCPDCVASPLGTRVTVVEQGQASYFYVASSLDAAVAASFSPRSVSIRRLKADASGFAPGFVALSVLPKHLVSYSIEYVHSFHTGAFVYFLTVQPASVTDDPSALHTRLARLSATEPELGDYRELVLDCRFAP
Sequence of Macrophage-stimulating protein receptor (Homo sapiens) (Q04912 310-1400 limits assumed): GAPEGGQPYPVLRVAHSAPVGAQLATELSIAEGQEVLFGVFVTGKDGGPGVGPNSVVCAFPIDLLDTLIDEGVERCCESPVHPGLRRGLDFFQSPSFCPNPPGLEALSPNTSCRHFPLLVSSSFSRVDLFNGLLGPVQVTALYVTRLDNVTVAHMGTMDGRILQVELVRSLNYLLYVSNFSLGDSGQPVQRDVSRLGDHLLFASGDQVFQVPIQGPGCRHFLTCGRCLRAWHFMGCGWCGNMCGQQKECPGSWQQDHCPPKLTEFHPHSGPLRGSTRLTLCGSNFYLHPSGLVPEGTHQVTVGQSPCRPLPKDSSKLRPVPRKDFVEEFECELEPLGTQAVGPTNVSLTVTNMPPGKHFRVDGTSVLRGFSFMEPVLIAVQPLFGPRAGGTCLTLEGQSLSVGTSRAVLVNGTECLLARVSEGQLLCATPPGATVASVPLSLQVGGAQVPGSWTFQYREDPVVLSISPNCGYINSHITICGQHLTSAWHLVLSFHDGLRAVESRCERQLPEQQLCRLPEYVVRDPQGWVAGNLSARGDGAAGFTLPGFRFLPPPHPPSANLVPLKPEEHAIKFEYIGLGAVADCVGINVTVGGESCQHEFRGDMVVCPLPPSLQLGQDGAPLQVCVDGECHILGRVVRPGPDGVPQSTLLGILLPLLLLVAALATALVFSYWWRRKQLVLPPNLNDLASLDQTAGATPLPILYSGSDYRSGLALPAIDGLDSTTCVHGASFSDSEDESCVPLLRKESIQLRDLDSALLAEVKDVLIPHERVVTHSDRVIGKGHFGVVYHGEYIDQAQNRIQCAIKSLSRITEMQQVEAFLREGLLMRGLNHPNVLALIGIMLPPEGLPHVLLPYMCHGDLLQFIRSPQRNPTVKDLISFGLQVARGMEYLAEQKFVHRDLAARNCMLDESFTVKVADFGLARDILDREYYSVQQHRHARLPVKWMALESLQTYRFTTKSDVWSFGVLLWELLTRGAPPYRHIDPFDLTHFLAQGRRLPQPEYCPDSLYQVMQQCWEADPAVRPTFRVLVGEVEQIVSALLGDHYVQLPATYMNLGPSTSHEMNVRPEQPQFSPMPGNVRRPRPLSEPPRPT

[6] = biological target: Macrophage-stimulating protein receptor (Homo sapiens) (UniProt Q04912); conditions: at 10 µM
[7] = biological target: Proto-oncogene tyrosine-protein kinase ROS (Homo sapiens) (UniProt P08922); conditions: at 1 µM
[8] = biological target: Proto-oncogene tyrosine-protein kinase ROS (Homo sapiens) (UniProt P08922); conditions: at 10 µM
[9] = biological target: T1, Tyrosine-protein kinase receptor TYRO3 (Homo sapiens) (UniProt Q06418); conditions: at 1 µM
T1 sequence (whole entry): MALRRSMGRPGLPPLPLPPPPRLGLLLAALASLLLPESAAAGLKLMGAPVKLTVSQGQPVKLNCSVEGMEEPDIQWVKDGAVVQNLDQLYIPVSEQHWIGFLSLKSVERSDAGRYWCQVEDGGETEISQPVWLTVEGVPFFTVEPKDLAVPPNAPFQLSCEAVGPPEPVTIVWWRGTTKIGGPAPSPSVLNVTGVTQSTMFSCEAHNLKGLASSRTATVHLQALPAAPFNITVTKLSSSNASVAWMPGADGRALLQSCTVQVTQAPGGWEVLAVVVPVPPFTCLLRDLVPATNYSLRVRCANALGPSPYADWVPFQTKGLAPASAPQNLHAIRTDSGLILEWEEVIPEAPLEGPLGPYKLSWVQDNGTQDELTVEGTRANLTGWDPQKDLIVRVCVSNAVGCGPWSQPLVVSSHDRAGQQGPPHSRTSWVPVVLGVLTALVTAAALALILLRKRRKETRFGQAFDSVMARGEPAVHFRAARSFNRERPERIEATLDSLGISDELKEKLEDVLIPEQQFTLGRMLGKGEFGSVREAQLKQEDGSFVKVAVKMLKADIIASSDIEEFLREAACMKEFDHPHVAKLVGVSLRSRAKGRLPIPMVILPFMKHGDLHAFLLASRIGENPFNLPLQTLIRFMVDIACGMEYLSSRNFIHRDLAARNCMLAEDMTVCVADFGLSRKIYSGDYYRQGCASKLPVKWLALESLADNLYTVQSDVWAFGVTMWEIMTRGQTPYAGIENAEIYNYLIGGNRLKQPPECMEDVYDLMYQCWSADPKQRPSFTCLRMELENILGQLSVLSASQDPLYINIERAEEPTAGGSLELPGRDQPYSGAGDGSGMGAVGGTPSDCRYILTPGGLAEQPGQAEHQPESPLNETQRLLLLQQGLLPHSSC

[10] = biological target: T1, Tyrosine-protein kinase receptor TYRO3 (Homo sapiens); conditions: at 10 µM
[11] = biological target: Ribosomal protein S6 kinase alpha-1 (Homo sapiens) (UniProt Q15418); conditions: at 1 µM
Sequence of Ribosomal protein S6 kinase alpha-1 (Homo sapiens) (Q15418 whole entry): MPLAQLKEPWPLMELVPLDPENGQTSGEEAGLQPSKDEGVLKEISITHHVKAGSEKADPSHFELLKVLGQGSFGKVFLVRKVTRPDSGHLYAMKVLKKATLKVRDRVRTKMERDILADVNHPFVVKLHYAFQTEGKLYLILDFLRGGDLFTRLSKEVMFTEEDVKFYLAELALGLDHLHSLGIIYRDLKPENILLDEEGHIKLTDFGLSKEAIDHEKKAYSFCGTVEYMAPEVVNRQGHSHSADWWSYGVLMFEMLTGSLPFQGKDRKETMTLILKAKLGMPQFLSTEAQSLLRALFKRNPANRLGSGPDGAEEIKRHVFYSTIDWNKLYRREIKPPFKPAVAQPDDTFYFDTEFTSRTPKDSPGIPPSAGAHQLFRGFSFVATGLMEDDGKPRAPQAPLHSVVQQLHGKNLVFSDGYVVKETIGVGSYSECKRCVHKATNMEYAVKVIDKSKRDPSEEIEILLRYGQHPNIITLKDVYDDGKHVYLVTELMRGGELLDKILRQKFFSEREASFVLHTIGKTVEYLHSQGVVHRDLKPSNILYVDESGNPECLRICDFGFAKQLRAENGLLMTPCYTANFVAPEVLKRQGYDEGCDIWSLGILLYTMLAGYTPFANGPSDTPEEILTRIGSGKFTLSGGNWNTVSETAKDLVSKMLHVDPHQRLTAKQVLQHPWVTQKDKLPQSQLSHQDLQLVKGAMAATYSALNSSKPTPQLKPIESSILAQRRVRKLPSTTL

[12] = biological target: Ribosomal protein S6 kinase alpha-1 (Homo sapiens) (UniProt Q15418); conditions: at 10 µM
[13] = biological target: Ribosomal protein S6 kinase alpha-3 (Homo sapiens) (UniProt P51812); conditions: at 1 µM
Sequence of Ribosomal protein S6 kinase alpha-3 (Homo sapiens) (P51812 whole entry): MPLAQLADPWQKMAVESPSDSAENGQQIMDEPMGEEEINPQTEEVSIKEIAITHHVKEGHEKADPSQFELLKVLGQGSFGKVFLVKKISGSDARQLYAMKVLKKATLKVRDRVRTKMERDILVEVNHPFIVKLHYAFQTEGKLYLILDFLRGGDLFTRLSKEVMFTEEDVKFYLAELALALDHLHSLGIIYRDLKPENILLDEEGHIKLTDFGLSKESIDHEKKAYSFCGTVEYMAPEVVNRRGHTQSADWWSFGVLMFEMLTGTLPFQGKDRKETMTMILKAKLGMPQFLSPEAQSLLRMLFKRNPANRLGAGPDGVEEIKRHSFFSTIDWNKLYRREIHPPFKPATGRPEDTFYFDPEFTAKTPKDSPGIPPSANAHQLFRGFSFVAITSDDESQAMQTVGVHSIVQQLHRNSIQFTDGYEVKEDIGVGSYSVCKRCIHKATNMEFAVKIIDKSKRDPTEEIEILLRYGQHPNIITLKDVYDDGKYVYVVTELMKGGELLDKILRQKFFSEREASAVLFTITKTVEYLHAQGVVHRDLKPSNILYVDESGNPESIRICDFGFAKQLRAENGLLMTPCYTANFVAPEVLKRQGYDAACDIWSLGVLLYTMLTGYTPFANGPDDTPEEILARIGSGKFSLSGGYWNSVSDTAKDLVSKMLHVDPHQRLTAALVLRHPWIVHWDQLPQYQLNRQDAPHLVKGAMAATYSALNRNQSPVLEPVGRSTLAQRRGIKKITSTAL

[14] = biological target: Ribosomal protein S6 kinase alpha-3 (Homo sapiens) (UniProt P51812); conditions: at 10 µM
[15] = biological target: Ribosomal protein S6 kinase alpha-2 (Homo sapiens) (UniProt Q15349); conditions: at 1 µM
Sequence of Ribosomal protein S6 kinase alpha-2 (Homo sapiens) (Q15349 whole entry): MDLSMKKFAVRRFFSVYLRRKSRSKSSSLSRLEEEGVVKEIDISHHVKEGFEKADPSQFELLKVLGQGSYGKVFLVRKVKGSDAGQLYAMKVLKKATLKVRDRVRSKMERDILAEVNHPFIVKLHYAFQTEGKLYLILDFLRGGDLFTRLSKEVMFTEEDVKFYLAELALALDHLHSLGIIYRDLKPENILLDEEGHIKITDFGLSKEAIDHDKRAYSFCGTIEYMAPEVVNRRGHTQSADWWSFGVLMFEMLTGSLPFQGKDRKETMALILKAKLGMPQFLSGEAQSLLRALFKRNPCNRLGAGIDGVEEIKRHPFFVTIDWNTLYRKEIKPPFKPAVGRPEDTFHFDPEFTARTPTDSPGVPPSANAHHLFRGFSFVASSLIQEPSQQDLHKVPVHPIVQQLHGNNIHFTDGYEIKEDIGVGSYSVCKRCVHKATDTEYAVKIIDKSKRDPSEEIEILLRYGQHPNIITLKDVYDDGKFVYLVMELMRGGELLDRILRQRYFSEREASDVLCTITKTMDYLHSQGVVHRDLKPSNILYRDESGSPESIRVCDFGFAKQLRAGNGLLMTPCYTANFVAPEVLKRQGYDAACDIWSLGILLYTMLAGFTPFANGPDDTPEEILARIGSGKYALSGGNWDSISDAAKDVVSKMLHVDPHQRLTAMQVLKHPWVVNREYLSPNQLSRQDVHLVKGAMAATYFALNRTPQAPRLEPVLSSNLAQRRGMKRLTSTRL

[16] = biological target: Ribosomal protein S6 kinase alpha-2 (Homo sapiens) (UniProt Q15349); conditions: at 10 µM
[17] = biological target: Ribosomal protein S6 kinase alpha-6 (Homo sapiens) (UniProt Q9UK32); conditions: at 1 µM
[18] = biological target: Ribosomal protein S6 kinase alpha-6 (Homo sapiens) (UniProt Q9UK32); conditions: at 10 µM
[19] = biological target: Mitogen-activated protein kinase 14 (Homo sapiens) (UniProt Q16539); conditions: at 1 µM
[20] = biological target: Mitogen-activated protein kinase 14 (Homo sapiens) (UniProt Q16539); conditions: at 10 µM

Sequence of Rho-associated protein kinase 2 (Homo sapiens) (O75116 whole entry, looked up): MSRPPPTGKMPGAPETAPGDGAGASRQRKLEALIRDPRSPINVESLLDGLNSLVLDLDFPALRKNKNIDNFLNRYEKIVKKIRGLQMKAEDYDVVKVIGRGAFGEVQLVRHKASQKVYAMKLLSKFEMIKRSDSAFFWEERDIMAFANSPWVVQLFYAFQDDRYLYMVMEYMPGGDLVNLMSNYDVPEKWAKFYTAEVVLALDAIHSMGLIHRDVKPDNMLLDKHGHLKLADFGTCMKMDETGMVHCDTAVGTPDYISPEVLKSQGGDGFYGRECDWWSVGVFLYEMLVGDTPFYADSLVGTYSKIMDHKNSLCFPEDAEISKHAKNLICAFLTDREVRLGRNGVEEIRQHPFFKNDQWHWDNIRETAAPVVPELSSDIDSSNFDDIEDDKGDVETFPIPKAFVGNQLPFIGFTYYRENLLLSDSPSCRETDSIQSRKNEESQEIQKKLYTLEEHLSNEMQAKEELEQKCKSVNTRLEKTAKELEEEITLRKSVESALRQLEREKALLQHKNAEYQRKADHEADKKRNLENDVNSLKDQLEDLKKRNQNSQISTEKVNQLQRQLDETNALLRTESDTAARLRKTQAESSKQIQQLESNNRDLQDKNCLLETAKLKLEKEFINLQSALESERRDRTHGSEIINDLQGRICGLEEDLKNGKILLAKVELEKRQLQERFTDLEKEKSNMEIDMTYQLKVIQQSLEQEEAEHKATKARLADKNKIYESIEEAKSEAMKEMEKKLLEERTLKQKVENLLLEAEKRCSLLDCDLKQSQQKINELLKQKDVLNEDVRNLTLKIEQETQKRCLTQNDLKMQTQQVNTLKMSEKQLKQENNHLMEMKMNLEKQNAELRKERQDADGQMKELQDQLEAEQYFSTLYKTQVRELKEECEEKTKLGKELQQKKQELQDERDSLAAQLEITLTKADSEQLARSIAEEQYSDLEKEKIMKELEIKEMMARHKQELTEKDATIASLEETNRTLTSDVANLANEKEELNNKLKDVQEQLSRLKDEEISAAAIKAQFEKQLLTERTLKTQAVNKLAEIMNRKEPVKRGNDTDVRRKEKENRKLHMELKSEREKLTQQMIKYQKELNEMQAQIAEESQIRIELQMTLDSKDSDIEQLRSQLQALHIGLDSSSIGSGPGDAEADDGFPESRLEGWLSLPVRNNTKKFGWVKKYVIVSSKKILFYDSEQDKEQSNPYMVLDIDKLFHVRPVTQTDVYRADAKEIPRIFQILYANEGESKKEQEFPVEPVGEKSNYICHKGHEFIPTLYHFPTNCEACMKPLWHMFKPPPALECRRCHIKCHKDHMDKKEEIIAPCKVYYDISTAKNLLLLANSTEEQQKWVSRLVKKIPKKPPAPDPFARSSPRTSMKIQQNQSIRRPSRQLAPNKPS

SMILES | residual activity [1] | residual activity [2] | residual activity [3] | residual activity [4] | residual activity [5] | residual activity [6] | residual activity [7] | residual activity [8] | residual activity [9] | residual activity [10] | residual activity [11] | residual activity [12] | residual activity [13] | residual activity [14] | residual activity [15] | residual activity [16] | residual activity [17] | residual activity [18] | residual activity [19] | residual activity [20]
O=C1NC(=O)c2c1c1c3ccccc3[nH]c1n1cncc21 | 88% | 85% | 59% | 33% | 73% | 71% | 97% | 88% | 95% | 69% | 58% | 43% | 57% | 24% | 33% | 15% | 37% | 36% | 93% | 87%
Nc1ncnc2[nH]nc(Nc3ccc(F)cc3)c12 | 104% | 91% | 72% | 18% | – | 67% | 104% | 95% | 104% | 50% | 106% | 64% | 42% | 24% | 59% | 17% | 48% | 30% | 78% | 47%
O=C(c1cc2cc(O)ccc2[nH]1)c1cc2cc(O)ccc2[nH]1 | 67% | 24% | 8% | 0% | 80% | 33% | – | – | 39% | 2% | 40% | 9% | 30% | 4% | 13% | 2% | 26% | 10% | 75% | 73%
O=c1cc(N2CCOCC2)oc2c1ccc1ccccc12 | 99% | 67% | 99% | 107% | 98% | 75% | 100% | 99% | 87% | 93% | 108% | 97% | 57% | 46% | 109% | 99% | 110% | 101% | 100% | 92%
NC(=O)c1ccc(-c2nc(-c3ccc4c(c3)OCCO4)c(-c3ccccn3)[nH]2)cc1 | – | – | – | – | 94% | 86% | – | – | – | – | – | – | 56% | 53% | – | – | 90% | – | 77% | 37%
O=c1c(-c2ccc(F)cc2)c(-c2ccncc2)[nH]n1-c1ccc(Cl)cc1 | – | – | – | 55% | 78% | 80% | – | – | – | – | – | – | – | – | – | – | – | – | 3% | 0%
CCN(CC)CCNC(=O)c1c(C)[nH]c(/C=C2\C(=O)Nc3ccc(Cl)cc32)c1C | – | – | -1% | -1% | – | 40% | – | – | 24% | -1% | 11% | 2% | 11% | 1% | 9% | 1% | 14% | 9% | 82% | 52%
COc1ccc(-c2cnc3c(-c4ccsc4)cnn3c2)cc1 | – | – | 89% | 99% | – | 87% | – | – | 95% | 93% | – | – | 67% | 51% | – | – | 100% | 136% | 81% | –
N#Cc1c(NC(=O)c2cccc3ccccc23)sc2c1CCCC2 | – | 99% | – | – | 74% | 65% | 93% | 96% | – | 92% | – | 94% | 49% | 51% | – | – | 92% | 90% | – | –
Oc1cccc(-c2nc(N3CCOCC3)c3oc4ncccc4c3n2)c1 | – | – | – | – | – | – | – | – | 82% | 93% | 141% | 98% | 70% | 64% | – | – | – | – | – | –
O=C1Cc2c([nH]c3ccc(Br)cc23)-c2ccccc2N1 | – | – | – | 72% | 72% | 77% | – | – | – | 83% | 78% | 77% | – | – | 12% | 9% | – | – | – | –
COc1ccc2c(c1)c(C1=C(c3c[nH]c4ccccc34)C(=O)NC1=O)cn2CCCN(C)C | – | – | 75% | 45% | 77% | 56% | – | – | 79% | 76% | 6% | 1% | 2% | -1% | 0% | -2% | 4% | 2% | – | –
CN(C)S(=O)(=O)c1ccc2c(c1)/C(=C/c1cc3c([nH]1)CCCC3)C(=O)N2 | 99% | – | 22% | 37% | 64% | 83% | – | – | 67% | 69% | 95% | 95% | 61% | 42% | 36% | 17% | 84% | 89% | 87% | 86%
O=C(Nc1nc2ccccc2n1CCN1CCOCC1)c1cccc([N+](=O)[O-])c1 | – | – | 88% | 101% | – | – | – | – | – | – | – | – | 104% | 83% | – | – | 108% | 80% | – | –
O=C1Cc2c([nH]c3ccc([N+](=O)[O-])cc23)-c2ccccc2N1 | – | – | 103% | 79% | 100% | 108% | – | – | – | – | – | – | 56% | 34% | 38% | 22% | 64% | 38% | – | –
Nc1nccc(-c2c(-c3ccc(F)cc3)ncn2C2CCNCC2)n1 | – | – | – | – | – | – | – | – | – | – | – | – | 54% | 36% | 83% | 50% | – | 70% | – | –
